High-throughput results as filed in PubChem BioAssay.
APOBEC3G inh: blocks human APOBEC3G single-stranded DNA deamination. AID 493012. recombinant A3G, ssDNA deamination FAM/TAMRA fluorescence. inhibition, % at 20 µM. actives 0.28% (n = 330,000);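 active = inhibition of at least 40% at 20 µM, with no more than 30% in the related APOBEC3A deaminase screen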;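 note: plate controls were DMSO wells with A3G for no effect and wells lacking A3G enzyme for full effect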
Target sequence (Q9HC16 whole entry, looked up): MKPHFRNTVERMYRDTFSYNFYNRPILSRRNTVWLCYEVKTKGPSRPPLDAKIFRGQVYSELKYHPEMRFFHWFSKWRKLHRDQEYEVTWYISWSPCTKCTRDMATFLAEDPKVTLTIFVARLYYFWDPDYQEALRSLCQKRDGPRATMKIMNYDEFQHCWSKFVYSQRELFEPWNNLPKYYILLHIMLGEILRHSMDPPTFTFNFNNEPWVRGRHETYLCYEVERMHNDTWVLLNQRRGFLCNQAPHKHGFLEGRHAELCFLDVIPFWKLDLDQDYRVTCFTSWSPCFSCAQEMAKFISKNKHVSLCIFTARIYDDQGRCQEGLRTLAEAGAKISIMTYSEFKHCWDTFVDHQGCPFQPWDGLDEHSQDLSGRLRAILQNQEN
CR mimetic SO: yeast age-related superoxide inhibition as caloric restriction mimetic; S. cerevisiae aged cells, superoxide DHE fluorescence; stronger effect = lower value; superoxide response (% of plate mean), % at 10 µM; actives 0.18% (n = 330,000); AID 2690;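 active = superoxide response under a set limit, about three screen SD below normal, cut at about 65% in these data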;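 note: yeast aged for seven days with compound at 30 °C before DHE staining; 100% = average MFI of all compound-treated wells on the plate with controls excluded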
ALR inh: inhibitors of human sulfhydryl oxidase ALR; P55789; purified ALR, DTT oxidation, H2O2 HRP-luminol luminescence; inhibition, % (concentration not given with the values); actives 3.8% (n = 290,000); AID 485317;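 active = mean replicate inhibition above about 79%, with every replicate also reaching it, limit read from the data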
Target sequence (P55789 whole entry, looked up): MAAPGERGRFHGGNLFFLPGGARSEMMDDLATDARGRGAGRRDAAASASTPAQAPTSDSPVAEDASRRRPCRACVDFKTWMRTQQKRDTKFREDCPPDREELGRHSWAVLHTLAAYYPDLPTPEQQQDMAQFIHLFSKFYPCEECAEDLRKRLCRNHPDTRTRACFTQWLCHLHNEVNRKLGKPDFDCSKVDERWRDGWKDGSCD
NRP1-CendR mod: modulators of CendR peptide binding to human neuropilin-1. O14786. FAM-RPARPAR peptide binding to NRP-1, fluorescence polarization. inhibition, % at 25 µM. actives 0.85% (n = 360,000). AID 602438;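 active = inhibition or corrected inhibition above about 18%, plus a signal ratio from 0.5 to 1.5, limit read from the data, passing the limit was not always enough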
PfM18AAP inh: blocks P. falciparum M18 aspartyl aminopeptidase | recombinant PfM18AAP, H-Glu-NHMec fluorogenic cleavage | inhibition, % at 7.35 µM | actives 1.2% (n = 290,000) | AID 1822;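 active = inhibition above the campaign mean inhibition over all tested compounds plus 3 SD, cut at about 28% in these data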;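 note: 0% = plate median of test compound wells and 100% = 2 mM ZnCl2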
APOBEC3A inh: inhibitors of human APOBEC3A DNA deaminase; P31941; recombinant A3A, FAM/TAMRA ssDNA deamination fluorescence; inhibition, % at 20 µM; actives 0.41% (n = 330,000); AID 493011;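 active = at least 40% inhibition at 20 µM here, with at most 30% in a related deaminase screen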;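 note: plate controls were A3A with DMSO for no effect and wells lacking A3A enzyme for full effect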
Active calls of the source: *; nt = no result given. Hits are enriched below; roughly 5.2% of the tested compounds scored in any of these assays.

SMILES	APOBEC3G inh	CR mimetic SO	ALR inh	NRP1-CendR mod	PfM18AAP inh	APOBEC3A inh
CCOc1ccc(N/C(=C(/C(Cl)=C(Cl)Cl)[N+](=O)[O-])n2cncn2)cc1	3	116	-74	nt	78*	-2
CC(C)C(NS(=O)(=O)c1cccc2nsnc12)C(=O)NC1CCCCC1C (stereo not drawn)	-7	108	-4	-10	-1	-3
O=c1[nH]c(/C=C\c2ccc(O)cc2)nc(O)c1[N+](=O)[O-]	3	116	97*	-30	9	2
Cc1ccc2[nH]c(C)c(CCNC(=O)c3cc4cc([N+](=O)[O-])ccc4oc3=O)c2c1	-5	95	10	-11	3	2
COc1ccc(-n2c(Cc3cccn3C)nnc2SCC(=O)Nc2cccc(C)c2C)cc1	-5	106	89*	7	1	-2
CC(C)COc1ccc(N)cc1OCC(C)C	-3	90	99*	2	8	-1
COc1ccc(C(=O)Nc2ccc(N3CCCCCC3)cc2)cc1S(=O)(=O)N1CCOCC1	-5	99	98*	4	nt	-4
Cc1cc(=O)[nH]c(SCC(=O)Nc2ccc3c(c2)CCC3)c1C#N	-7	87	49	13	nt	-3
CCN(CCNC(=O)C1CCN(S(=O)(=O)c2cccc3nsnc23)CC1)c1ccccc1	0	111	99*	10	5	-2
O=C(NCc1cccnc1)C(=O)NCC(c1ccco1)N1CCN(c2ccccc2)CC1 (stereo not drawn)	-4	109	98*	-13	-1	0
N#C/C(=C\c1cccc([N+](=O)[O-])c1)C(=O)Nc1cccnc1	-10	108	97*	7	3	1
CCCc1nc2ccccc2c(=O)n1/N=C/c1ccc(O)cc1O	-7	107	4	-3	23	-5
NNC(=O)C1c2ccccc2Oc2ccccc21	-5	106	-6	11	1	-1
COc1cc(C(=O)O)c2c(c1C)OC(=O)c1c(C)cc(O)c(C=O)c1O2	2	133	99*	-77	nt	6
Oc1c(Br)cc(Br)cc1C=Nc1ccc2[nH]ncc2c1	3	85	0	-116	21	12
Cc1nnc(SCc2cnc(-c3ccc(C(C)C)cc3)s2)n1C	-2	96	98*	-1	1	-4
CC(=O)N(CCN(C)C)c1nc2cc3c(cc2s1)OCCO3	-3	99	-5	7	-9	-2
O=C(Nc1ccccc1)C1Cc2ccccc2CN1C(=O)c1ccco1 (stereo not drawn)	-6	94	97*	-19	-11	-2
CCOc1ccc(CCNC(=O)CS(=O)Cc2nc(-c3ccccc3Cl)oc2C)cc1OCC (stereo not drawn)	-4	104	99*	0	5	-3
CC(C)CN(C(=O)c1cccc([N+](=O)[O-])c1)c1c(N)n(CC(C)C)c(=O)[nH]c1=O	-2	95	0	-4	4	2
O=C(NC(=S)Nc1cc(-c2nc3ccccc3[nH]2)ccc1Cl)c1ccc2c(c1)OCO2	0	104	-2	-8	-4	-1
NNC(=O)c1cccc(COc2ccc(Br)cc2)c1	-5	115	97*	10	-9	2
NC1=NC[C@H](Cc2ccc(O)cc2)N1CC1CCCCC1	-5	94	90*	13	nt	0
Cc1ccc2c(c1)N(CC(=O)Nc1ccccc1F)C(=O)CO2	-2	97	nt	5	-16	6
COc1ccc(C(C(=O)NCC2CCCO2)N(C(=O)c2snc(C(N)=O)c2N)c2ccc(C)cc2)cc1OC (stereo not drawn)	-6	nt	nt	5	6	-5
SMILES	APOBEC3G inh	CR mimetic SO	ALR inh	NRP1-CendR mod	PfM18AAP inh	APOBEC3A inh
CC(=O)c1ccc(NC(=O)NCc2ccc(F)cc2)cc1	-6	87	-7	-12	5	-3
COc1ccc(C(=O)NC(=S)NNC(=O)c2ccncc2)cc1Br	-7	109	99*	-4	nt	-5
CCn1c(SCC(=O)NNC(=S)Nc2ccc(C)cc2)nnc1-c1ccc(Cl)cc1	-12	116	97*	-9	1	-5
CSC(=NC#N)N1CCN(c2ccc(Cl)cc2)CC1	-3	104	97*	-3	4	-2
NC(=O)CSc1cn(CCNC(=O)c2cccs2)c2ccccc12	1	132	98*	-1	nt	-2
CCOc1ccc(NC(=O)C2CC3CCC2C3)cc1 (stereo not drawn)	-2	89	-6	28*	nt	-3
CC(C)c1ccc(N(CC(=O)NC(C)(C)C)C(=O)CCC(=O)Nc2nccs2)cc1	-5	102	-8	-9	9	-3
COCc1nnc(NC(=O)C(C)C)s1	-1	107	0	26*	0	5
Cc1cccc2cc(CNC3CCCC3)c(Cl)nc12	-4	98	-2	9	-3	0
CSc1ncc(-c2ccc(Cl)cc2)[nH]1	0	91	98*	-6	-2	-1
O=c1[nH]c2ccc(NCc3ccc(F)cc3)cc2[nH]1	6	103	100*	9	-113	-2
COc1ccc(S(=O)(=O)Nc2ccc(N3CCOCC3)cc2)cc1[N+](=O)[O-]	-7	106	65	25*	2	-3
CCN(CC)c1ccc(/C=N/NC(=O)c2ccc3nc[nH]c3c2)c(O)c1	1	91	97*	-28	18	0
Cc1cc(C(=O)N2CCCC(Nc3ccc(F)cc3)C2)n(C)n1 (stereo not drawn)	-6	111	55	12	4	-8
COc1ccc(N2CCN(CCNC(=O)CCC(=O)NNc3nc4ccccc4c4nc(C)nn34)CC2)cc1	-8	110	96*	0	14	-4
CCCNC(=O)c1onc(CSc2nc3ccccc3[nH]2)c1C(=O)NCCC	-11	101	9	8	3	-2
Cc1ccc(NC(=O)[C@@H]2CCCN2S(=O)(=O)c2ccc(Cl)cc2)cc1	-6	88	-10	8	nt	-2
COc1ccc(S(=O)(=O)Nc2ccc3c(c2)OCO3)cc1C(=O)O	1	88	-8	16	-6	1
Fc1ccc(NCc2n[nH]c(=S)n2Cc2ccccc2)cc1	4	99	12	5	14	-4
CCCCCCN1CCN(C2CN(Cc3cn(CCCC(=O)OC)nn3)S(=O)(=O)C2)CC1 (stereo not drawn)	nt	nt	nt	-8	nt	nt
CCOC(=O)/C(=C/c1c[nH]c2ccccc12)NC(C)=O	-10	102	97*	5	-6	-3
CC(NC(=O)C1CCN(S(=O)(=O)N2CCCCCC2)CC1)c1ccccc1 (stereo not drawn)	-6	92	-5	-6	-13	-1
